The values that follow come from PubChem BioAssay AID686979 (National Center for Advancing Translational Sciences (NCATS), 2013).

About 50,000 (12%) of roughly 420,000 compounds were called active. Not shown: some 26% with an inconclusive outcome. Many of the other results were omitted from the sample, so actives are more common in it than they were. Unmarked numbers belong to inactive results. Calls come from the whole dose curve; as a rule, active = well fitted inhibition curve with a large enough effect; inconclusive = small, poorly fitted or top-dose-only effect; inactive = flat fitted curve, though single readings scatter.
% is set by controls: 0 for no effect and ±100 for the full control effect; potency is the fitted concentration of half-maximal effect.

The assay in a line: qHTS for Inhibitors of human tyrosyl-DNA phosphodiesterase 1 (TDP1): qHTS in cells in presence of CPT. Note: nearly all actives have a fitted effect of over 55% in size. To be noted: chicken DT40 Tdp1-/-;hTDP1 cells + 20 nM CPT, ATP luminescence, 48 h; series mostly up to 46.2 µM; activity change, negative = growth inhibition: at the top concentration. In outline:
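Chicken DT40 Tdp1-/- cells stably complemented with human TDP1 were seeded at 400 cells/well in medium containing 20 nM camptothecin, exposed to pin-transferred compounds, and grown at 37 °C for at least 48 hr. Viability was read as ATP luminescence.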
(In general: Quantitative high-throughput screening tests each substance at several concentrations.)
As to `CCNC(=O)C1(C)CCN(Cc2ccc(C(=O)OCC)o2)C1` (centres undefined), the “activity change, negative = growth inhibition” value was -13.1%.
The same measure, in the same setting: under `COc1ccc(NC(=O)NN2CCN(C)CC2)c(OC)c1` stands 2.16%; under `COC(=O)CSc1nc2ccccc2c(=O)n1Cc1ccccc1`, 0.481%.
Still for that read-out and setting: under `CCOn1c(SC(C)C)nc2ccccc2c1=O` stands -7.27%.
Same read-out and setting: under `CCCCc1nn2c(=O)cc(COC(=O)c3ccccc3NC(=O)C(C)(C)C)nc2s1` stands -2.59%; under `CC(=O)Cc1nsc(NC(=O)c2csc3c2CCCC3)n1`, -8.51%.
Regarding `COc1ccc(NC(=O)CSCc2ccc([N+](=O)[O-])cc2)cc1OC`, the “activity change, negative = growth inhibition” value was -9.99%.
On the same count and under the same terms, for `O=S(=O)(NC1CCCC1)c1ccc(-n2cnnn2)cc1` the value was 13%.
Take `COc1ccc(NC(=O)C2Cc3c(-c4ccc5c(c4)OCO5)ccnc3O2)cn1` (centres undefined): the Potency was 4.11 µM (active).
Same read-out and setting: for `CCCCCCc1cc2cc(-c3nnc(-c4ccccc4)o3)c(=O)oc2cc1O` the value was 14.6 µM (active).
Turning to `CC1(C)C/C(=N/Nc2ccc([N+](=O)[O-])cc2[N+](=O)[O-])C(C)(C)O1`, the “activity change, negative = growth inhibition” value is -11.8%.
The same measure, in the same setting: for `CCOc1ccccc1NC(=O)NC1CCCCCCC1` the value was -7.99%; for `Cn1c(=O)cc(OCC(=O)N2CCN(c3ccccc3)CC2)c2ccccc21`, -1.4%; for `Cc1ccc(OCC(=O)Nc2ccc3oc(=O)ccc3c2)cc1C`, -0.987%.
Still for that read-out and setting: for `Cc1cc(S(=O)(=O)N2CCOCC2)ccc1OCC(=O)Nc1cccc(C(F)(F)F)c1` the value was -10.3%.
Same read-out and setting: for `COc1ccc(C2NC(=O)C(=O)/C2=C(\O)c2ccc(Cl)cc2)cc1OC` (centres undefined) the value was 1.92%; for `COc1ccc(OC)c(NC(=O)C2CCCN2S(=O)(=O)c2cccc3nsnc23)c1` (centres undefined), -22.3%; for `O=C(NOCc1ccccc1)c1cccc([N+](=O)[O-])c1`, 9.86%.
With `O=C(NCCCN1CCOCC1)c1cnn2c(-c3ccccc3)cc(-c3ccccc3)nc12`, the Potency is 18.4 µM (active).
For the molecule `CCCNC(=O)C(=O)Nc1cc2c3c(c1)CCC(=O)N3CCC2`, the “activity change, negative = growth inhibition” value is -0.193%.
Still for that read-out and setting: under `O=C(CSc1ncn[nH]1)Nc1nc2c(F)c(F)c(F)cc2s1` stands -10.6%.
For the molecule `Cc1ccc(S(=O)(=O)N2CCCC2C(=O)OCc2nc3sc(C)c(C)c3c(=O)[nH]2)cc1` (centres undefined), the “activity change, negative = growth inhibition” value was -12.6%.
Same read-out and setting: under `COc1cccc(CNC(C)C(=O)Nc2ccc(S(=O)(=O)N3CCCC3)cc2)c1` (centres undefined) stands -18.1%; under `Cc1cccc(OCC(=O)NCC(=O)N/N=C/c2ccc(N(C)C)cc2)c1`, -7.65%; under `O=C(CCN1C(=O)[C@@H]2Cc3ccccc3CN2C1=O)NCc1ccccc1`, -0.237%.
The same measure, in the same setting: for `CC(=NCc1ccco1)C1=C(O)c2ccccc2C1=O` the value was -25%.
On the same count and under the same terms, for `O=C(CSc1n[nH]c(=O)n1-c1ccccc1)Nc1ccccc1C(F)(F)F` the value was -0.565%; for `Cc1ccc(C)c(S(=O)(=O)N2CCN(C(=O)Nc3ccccc3)CC2)c1`, 1.6%.
As to `Cc1cccc(-n2c(SCC(N)=O)nc3c(c2=O)C2(CCCCC2)Cc2ccccc2-3)c1`, the “activity change, negative = growth inhibition” value was -25.7%.
Still for that read-out and setting: under `COc1ccc(S(=O)(=O)NC(=O)C2(C)CCN2C(=O)COc2ccc(Cl)cc2)cc1` (centres undefined) stands 1.46%.
In the case of `O=C(c1cc2ccccc2o1)N1CCN(S(=O)(=O)c2ccc(Cl)s2)CC1`, the Potency was 18.4 µM (active).
Take `CC(=O)c1cccc(-c2ccc(CN3C(CC(C)C)C(=O)N(Cc4cn(CC5CCCCC5)nn4)CCS3(=O)=O)cc2)c1` (centres undefined): the Potency was 20.6 µM (active).
Take `CCCCCc1c(-c2ccc(OC)c(OC)c2)ncn1CCc1ccccc1OC`: the Potency was 2.31 µM (active).
As to `Cc1ccc2nc(N3CCN(C(=O)c4ccco4)CC3)sc2c1`, the “activity change, negative = growth inhibition” value was 7.4%.
Same read-out and setting: under `CC(CNc1ccc([N+](=O)[O-])c2cccnc12)Nc1c([N+](=O)[O-])cc(C(F)(F)F)cc1[N+](=O)[O-]` (centres undefined) stands -5.74%; under `COc1cc(Cl)c(C)cc1NC(=O)COC(=O)c1cc(SC)ccc1Cl`, 16.3%.
On the same count and under the same terms, under `O=C1CN(C(=O)COc2c(Cl)cccc2Cl)c2ccccc2N1` stands -15.5%.
Same read-out and setting: under `CC(=O)NCC(=O)N1CCCC(C(=O)c2ccc3c4c(cccc24)CC3)C1` (centres undefined) stands -25.7%; under `COc1ccc(C2CC(c3ccccc3)Nc3ncnn32)cc1` (centres undefined), -21.6%.
For the molecule `CSc1ccc(S(=O)(=O)NCC(=O)OCC(=O)NC2(C#N)CCCCC2)cc1[N+](=O)[O-]`, the “activity change, negative = growth inhibition” value was -3.09%.
The same measure, in the same setting: under `Cc1ccc(NC(=O)CSc2sc3c(O)cc(=O)[nH]c3c2C#N)cc1C` stands -2.41%; under `Cc1ccc(-c2nn3c(=O)cc(CN4CCN(S(=O)(=O)c5ccc(Cl)cc5)CC4)nc3s2)cc1`, -12.6%; under `COc1ccc(Cl)cc1C=CC=NNC(=O)c1ccncc1`, -28.1%.
Same read-out and setting: for `Cc1nc(N)c(Br)c(C)c1Br` the value was -6.26%.
With `C=CC[C@H](CC(=O)NCCO)C(=O)N[C@@H](COC(=O)[C@@H](CC=C)Cc1ccc(F)cc1)Cc1c[nH]c2ccccc12`, the Potency was 29.1 µM (active).
Same read-out and setting: for `COc1ccc(CC(=O)N/N=C(\C)c2ccccn2)cc1` the value was 3.66 µM (active).
In the case of `COc1ccc(CNS(=O)(=O)c2ccc(NC(=O)N3CCCCC3)cc2)cc1`, the Potency was 18.4 µM (active).
On to `COc1ccc(CNc2ncncc2-c2ccccc2C)c(OC)c1`, for which the “activity change, negative = growth inhibition” value was -1.91%.
The same measure, in the same setting: for `Cc1cc(C)n2nc(C(=O)OC(C)C(=O)c3cc(C)c(C)cc3C)nc2n1` (centres undefined) the value was 9.74%.
Regarding `COc1cccc(S(=O)(=O)NCc2ccc(C(=O)NCc3ccccn3)cc2)c1`, the Potency was 0.92 µM (active).
As to `CC(=O)NC(CC(=O)Nc1ccc(S(=O)(=O)N2CCOCC2)cc1)c1ccccc1` (centres undefined), the “activity change, negative = growth inhibition” value is 0.997%.
Take `CCc1nnc(NS(=O)(=O)c2ccc(NC(=O)c3cccc(OC(F)(F)C(F)F)c3)cc2)s1`: the “activity change, negative = growth inhibition” value is 6.34%.
Still for that read-out and setting: for `O=C(c1cccnc1)N(Cc1ccccc1)C(=O)c1cccnc1` the value was -2.33%; for `COc1ccc([N+](=O)[O-])cc1NC(=O)CC1SC(=Nc2cccc(C)c2C)N(/N=C(\C)c2ccc(C)cc2)C1=O` (centres undefined), 12.7%.
Regarding `COc1ccccc1NC(=S)N1CCN(C(c2ccccc2)c2ccccc2)CC1`, the Potency is 16.4 µM (active).
As for `CC(=O)N1CCC2(CCCN(Cc3ccccc3)C2)CC1`, the “activity change, negative = growth inhibition” value is 10.1%.
Same read-out and setting: for `Cc1ccccc1-c1nc(C#N)c(NCc2ccco2)o1` the value was 25.6%; for `CC1CC(C)CN(C(=O)C2CC(=O)N(c3ccc(F)cc3)C2)C1` (centres undefined), -20.7%.
Still for that read-out and setting: under `O=C(NCCN1CCOCC1)c1cnn(-c2nccc(-c3cccs3)n2)c1C1CC1` stands 2.01%; under `Cc1ccccc1Cn1c(=O)[nH]c2ccccc21`, -15.8%.
On the same count and under the same terms, for `CCc1cc2c(cc3c(=O)n(CC(=O)N4CCN(c5cc(Cl)ccc5C)CC4)ncn32)s1` the value was -19.2%.
For the molecule `C=CCc1c(C)nc2cc(-c3ccccc3)[nH]n2c1=O`, the “activity change, negative = growth inhibition” value was -22.6%.
The same measure, in the same setting: under `COc1ccc(NC(=O)CC2COc3ccccc3O2)c(OC)c1` (centres undefined) stands -21%; under `CCOc1cccc2cc(C(=O)OCC(=O)Nc3c(C)cccc3CC)c(=O)oc12`, -27.3%.
